In PMC7862700, “An all-to-all approach to the identification of sequence-specific readers for epigenetic DNA modifications on cytosine” one finds binding signal data, which are given here for one sequence.

What all share (assay): DAPPL (digital affinity profiling via proximity ligation, sequencing); 10 mM Tris-HCl pH 7.5, 50 mM NaCl, 1 mM DTT, 4% glycerol, room temperature, 30 min; GST-TFs on glutathione beads, 16-mer random dsDNA library, 0.1% formaldehyde crosslink after washing; high values mean tight binding
Assay [1] deals with T1, FEV (Homo sapiens, UniProt Q99581 1-238).
T1 sequence: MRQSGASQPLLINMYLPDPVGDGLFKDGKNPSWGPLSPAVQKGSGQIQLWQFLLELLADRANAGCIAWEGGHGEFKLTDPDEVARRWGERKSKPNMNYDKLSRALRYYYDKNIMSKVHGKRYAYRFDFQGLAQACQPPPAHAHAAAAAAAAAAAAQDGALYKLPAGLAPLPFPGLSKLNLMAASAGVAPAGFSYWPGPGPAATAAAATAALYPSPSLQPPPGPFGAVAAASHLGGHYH
To be noted: protein: recombinant; tags: N-terminal GST; dsDNA, one strand shown. Summed up: (§1)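 Binding signal is defined as a hexamer's read frequency for one factor over its frequency for the tag-only sample. To obtain reads, GST-fused human transcription factors were expressed in yeast, captured on glutathione beads, barcoded with DNA and pooled with that sample. Pools met 200 nmole of a 16-mer random double-stranded DNA library in Tris/NaCl/DTT/glycerol buffer for 30 min at room temperature before washing, 0.1% formaldehyde crosslinking, proximity ligation (BsaI/T4 ligase, 1 h, 37 °C), PCR and Illumina NextSeq500 sequencing.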

Assay [2] addresses ETV5 (Homo sapiens, UniProt P41161 1-510). To be noted: protein: recombinant; tags: N-terminal GST; dsDNA, one strand shown. The gist of the method: as §1
Assay [3] concerns the target HSF1 (Homo sapiens, UniProt Q00613 1-529). To be noted: protein: recombinant; tags: N-terminal GST; chain copies: 3; dsDNA, one strand shown. Summed up: as §1
Assay [4] addresses T2, SPIC (Homo sapiens, UniProt Q8N5J4 1-248).
T2 sequence: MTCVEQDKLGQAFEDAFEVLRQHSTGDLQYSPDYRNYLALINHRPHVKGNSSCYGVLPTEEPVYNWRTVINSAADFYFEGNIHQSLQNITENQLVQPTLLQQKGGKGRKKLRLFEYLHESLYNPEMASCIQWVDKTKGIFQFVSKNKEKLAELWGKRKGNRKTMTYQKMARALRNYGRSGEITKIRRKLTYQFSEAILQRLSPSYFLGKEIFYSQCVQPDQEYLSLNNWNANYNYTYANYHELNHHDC
To be noted: protein: recombinant; tags: N-terminal GST; dsDNA, one strand shown. Summed up: as §1

In assay [5] the target is ELF4 (Homo sapiens, UniProt Q99607 1-663). To be noted: protein: recombinant; tags: N-terminal GST; dsDNA, one strand shown. The gist of the method:
as §1

In assay [6] the target is T3, ELK4 (Homo sapiens, UniProt P28324-2 1-405).
T3 sequence: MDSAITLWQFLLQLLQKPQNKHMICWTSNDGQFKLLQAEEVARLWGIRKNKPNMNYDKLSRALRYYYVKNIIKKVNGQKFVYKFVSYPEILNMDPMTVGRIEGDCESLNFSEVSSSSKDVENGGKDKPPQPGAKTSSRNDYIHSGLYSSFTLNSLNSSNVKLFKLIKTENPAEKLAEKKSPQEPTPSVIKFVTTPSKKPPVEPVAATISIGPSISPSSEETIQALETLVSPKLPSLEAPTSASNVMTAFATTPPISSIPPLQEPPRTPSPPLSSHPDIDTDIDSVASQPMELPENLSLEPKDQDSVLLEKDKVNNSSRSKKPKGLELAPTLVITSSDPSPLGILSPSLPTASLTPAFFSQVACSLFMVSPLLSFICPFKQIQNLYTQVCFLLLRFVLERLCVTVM
To be noted: protein: recombinant; tags: N-terminal GST; dsDNA, one strand shown. The gist of the method: as §1

Assay [7] addresses T4, ETV2 (Homo sapiens, UniProt O00321 1-342).
T4 sequence: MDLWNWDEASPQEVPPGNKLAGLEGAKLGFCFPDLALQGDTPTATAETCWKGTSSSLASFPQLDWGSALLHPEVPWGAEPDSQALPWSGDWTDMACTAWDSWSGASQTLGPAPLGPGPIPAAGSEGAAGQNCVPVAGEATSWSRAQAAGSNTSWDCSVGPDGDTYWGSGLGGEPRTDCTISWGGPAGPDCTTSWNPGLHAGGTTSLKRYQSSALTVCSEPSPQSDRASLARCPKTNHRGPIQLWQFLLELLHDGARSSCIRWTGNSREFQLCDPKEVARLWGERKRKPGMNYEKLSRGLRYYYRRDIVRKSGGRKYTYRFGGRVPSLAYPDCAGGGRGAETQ
To be noted: protein: recombinant; tags: N-terminal GST; dsDNA, one strand shown. Summed up: as §1

The target of assay [8] is T5, ELF3 (Homo sapiens, UniProt P78545 1-371).
T5 sequence: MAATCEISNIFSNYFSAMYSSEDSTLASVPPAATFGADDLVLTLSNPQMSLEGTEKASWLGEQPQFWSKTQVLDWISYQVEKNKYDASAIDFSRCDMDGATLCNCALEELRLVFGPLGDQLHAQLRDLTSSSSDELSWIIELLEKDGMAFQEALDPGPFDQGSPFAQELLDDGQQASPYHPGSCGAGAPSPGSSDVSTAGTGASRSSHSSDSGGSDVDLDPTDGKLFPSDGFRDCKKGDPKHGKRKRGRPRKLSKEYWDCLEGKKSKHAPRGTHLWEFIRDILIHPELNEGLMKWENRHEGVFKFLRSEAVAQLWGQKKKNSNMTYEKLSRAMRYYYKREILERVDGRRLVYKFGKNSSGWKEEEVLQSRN
To be noted: protein: recombinant; tags: N-terminal GST; dsDNA, one strand shown. Summed up:
as §1

Assay [9] concerns the target CRX (Homo sapiens, UniProt O43186 1-299). To be noted: protein: recombinant; tags: N-terminal GST; dsDNA, one strand shown. Summed up:
as §1

For assay [10], the target named is ETV1 (Homo sapiens, UniProt P50549 1-477). To be noted: protein: recombinant; tags: N-terminal GST; dsDNA, one strand shown. The gist of the method:
as §1

Assay [11] deals with T6, ERF (Homo sapiens, UniProt P50548 1-548).
T6 sequence: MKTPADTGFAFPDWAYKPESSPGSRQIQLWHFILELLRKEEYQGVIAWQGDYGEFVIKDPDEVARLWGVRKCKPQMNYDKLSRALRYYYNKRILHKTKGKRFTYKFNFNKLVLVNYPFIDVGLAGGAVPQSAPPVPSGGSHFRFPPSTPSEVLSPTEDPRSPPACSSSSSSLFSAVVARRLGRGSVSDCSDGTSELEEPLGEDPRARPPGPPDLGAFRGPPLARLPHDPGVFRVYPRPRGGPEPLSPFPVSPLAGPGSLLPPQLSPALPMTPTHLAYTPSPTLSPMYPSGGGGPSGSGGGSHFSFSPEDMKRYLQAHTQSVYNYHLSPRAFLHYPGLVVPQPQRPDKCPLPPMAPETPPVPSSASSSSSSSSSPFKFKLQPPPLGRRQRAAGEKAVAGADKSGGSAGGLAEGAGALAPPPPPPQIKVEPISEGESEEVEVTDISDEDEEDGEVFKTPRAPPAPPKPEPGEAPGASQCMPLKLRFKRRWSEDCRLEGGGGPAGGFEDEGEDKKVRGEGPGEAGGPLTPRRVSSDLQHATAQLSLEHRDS
To be noted: protein: recombinant; tags: N-terminal GST; dsDNA, one strand shown. The gist of the method:
as §1

Assay [12] deals with T7, ETV3L (Homo sapiens, UniProt Q6ZN32 1-361).
T7 sequence: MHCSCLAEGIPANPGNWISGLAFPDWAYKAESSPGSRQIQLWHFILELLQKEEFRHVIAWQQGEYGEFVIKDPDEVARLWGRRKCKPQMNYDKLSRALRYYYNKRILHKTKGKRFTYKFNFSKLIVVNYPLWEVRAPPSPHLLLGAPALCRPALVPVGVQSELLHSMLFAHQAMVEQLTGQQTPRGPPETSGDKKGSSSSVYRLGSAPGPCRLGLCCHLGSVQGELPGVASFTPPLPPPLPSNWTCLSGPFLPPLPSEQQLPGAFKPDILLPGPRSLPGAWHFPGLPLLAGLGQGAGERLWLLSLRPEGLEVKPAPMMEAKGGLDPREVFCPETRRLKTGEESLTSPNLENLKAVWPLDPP
To be noted: protein: recombinant; tags: N-terminal GST; dsDNA, one strand shown. The gist of the method: as §1

Assay [13] has as its target T8, ETS2 (Homo sapiens, UniProt P15036 1-469).
T8 sequence: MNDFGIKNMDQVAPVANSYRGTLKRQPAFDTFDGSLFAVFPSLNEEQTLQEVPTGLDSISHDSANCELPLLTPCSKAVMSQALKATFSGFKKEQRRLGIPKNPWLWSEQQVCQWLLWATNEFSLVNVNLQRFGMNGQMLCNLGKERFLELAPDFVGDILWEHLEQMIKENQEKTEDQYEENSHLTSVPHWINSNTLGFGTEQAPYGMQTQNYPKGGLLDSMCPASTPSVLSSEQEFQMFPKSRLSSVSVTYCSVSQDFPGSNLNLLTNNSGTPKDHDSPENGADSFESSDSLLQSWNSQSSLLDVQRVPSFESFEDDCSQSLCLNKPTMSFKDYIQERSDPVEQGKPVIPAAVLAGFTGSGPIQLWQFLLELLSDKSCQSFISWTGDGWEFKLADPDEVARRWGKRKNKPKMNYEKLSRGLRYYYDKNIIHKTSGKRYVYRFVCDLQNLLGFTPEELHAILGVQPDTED
To be noted: protein: recombinant; tags: N-terminal GST; dsDNA, one strand shown. The gist of the method: as §1

Assay [14] has as its target T9, SPDEF (Homo sapiens, UniProt O95238 1-335).
T9 sequence: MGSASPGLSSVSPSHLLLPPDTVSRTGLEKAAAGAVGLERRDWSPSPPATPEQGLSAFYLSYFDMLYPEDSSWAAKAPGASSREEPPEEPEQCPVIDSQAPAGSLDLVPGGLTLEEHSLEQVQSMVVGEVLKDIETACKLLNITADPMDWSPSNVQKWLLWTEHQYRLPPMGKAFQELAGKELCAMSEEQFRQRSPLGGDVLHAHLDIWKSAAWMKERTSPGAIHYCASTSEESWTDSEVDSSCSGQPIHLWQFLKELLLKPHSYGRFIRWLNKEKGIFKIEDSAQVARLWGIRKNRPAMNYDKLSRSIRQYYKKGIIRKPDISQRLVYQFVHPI
To be noted: protein: recombinant; tags: N-terminal GST; dsDNA, one strand shown. Summed up: as §1

For assay [15], the target named is T10, ETV7 (Homo sapiens, UniProt Q9Y603 1-341).
T10 sequence: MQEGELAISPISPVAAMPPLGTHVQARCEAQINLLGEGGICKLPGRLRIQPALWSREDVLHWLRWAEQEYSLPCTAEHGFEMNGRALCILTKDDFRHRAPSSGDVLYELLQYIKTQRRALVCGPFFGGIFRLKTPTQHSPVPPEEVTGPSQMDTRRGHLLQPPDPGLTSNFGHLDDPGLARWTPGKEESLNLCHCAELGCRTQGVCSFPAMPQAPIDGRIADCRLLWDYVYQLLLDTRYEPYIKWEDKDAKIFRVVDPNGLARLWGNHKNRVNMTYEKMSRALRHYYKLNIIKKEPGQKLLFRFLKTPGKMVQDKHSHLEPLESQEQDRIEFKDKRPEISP
To be noted: protein: recombinant; tags: N-terminal GST; dsDNA, one strand shown. The gist of the method: as §1

Assay [16] concerns the target T11, ELF5 (Homo sapiens, UniProt Q9UKW6-2 1-255).
T11 sequence: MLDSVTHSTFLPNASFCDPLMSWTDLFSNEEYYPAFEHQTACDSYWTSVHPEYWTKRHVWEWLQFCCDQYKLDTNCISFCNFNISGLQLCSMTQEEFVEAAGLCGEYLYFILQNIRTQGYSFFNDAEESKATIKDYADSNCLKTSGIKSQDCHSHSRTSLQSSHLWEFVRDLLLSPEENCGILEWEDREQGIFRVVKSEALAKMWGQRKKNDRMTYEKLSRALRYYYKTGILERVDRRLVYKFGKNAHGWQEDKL
To be noted: protein: recombinant; tags: N-terminal GST; dsDNA, one strand shown. The gist of the method: as §1

Assay [17] concerns the target T12, ETV3 (Homo sapiens, UniProt P41162-2 1-143).
T12 sequence: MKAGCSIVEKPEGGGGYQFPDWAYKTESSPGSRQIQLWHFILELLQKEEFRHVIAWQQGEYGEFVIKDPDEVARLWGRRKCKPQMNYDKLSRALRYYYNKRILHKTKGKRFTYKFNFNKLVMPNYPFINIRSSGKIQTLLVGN
To be noted: protein: recombinant; tags: N-terminal GST; dsDNA, one strand shown. Summed up:
as §1

Assay [18] addresses ETV6 (Homo sapiens, UniProt P41212 1-452). To be noted: protein: recombinant; tags: N-terminal GST; dsDNA, one strand shown. Summed up:
as §1

Sequence of ELF4 (Q99607 whole entry): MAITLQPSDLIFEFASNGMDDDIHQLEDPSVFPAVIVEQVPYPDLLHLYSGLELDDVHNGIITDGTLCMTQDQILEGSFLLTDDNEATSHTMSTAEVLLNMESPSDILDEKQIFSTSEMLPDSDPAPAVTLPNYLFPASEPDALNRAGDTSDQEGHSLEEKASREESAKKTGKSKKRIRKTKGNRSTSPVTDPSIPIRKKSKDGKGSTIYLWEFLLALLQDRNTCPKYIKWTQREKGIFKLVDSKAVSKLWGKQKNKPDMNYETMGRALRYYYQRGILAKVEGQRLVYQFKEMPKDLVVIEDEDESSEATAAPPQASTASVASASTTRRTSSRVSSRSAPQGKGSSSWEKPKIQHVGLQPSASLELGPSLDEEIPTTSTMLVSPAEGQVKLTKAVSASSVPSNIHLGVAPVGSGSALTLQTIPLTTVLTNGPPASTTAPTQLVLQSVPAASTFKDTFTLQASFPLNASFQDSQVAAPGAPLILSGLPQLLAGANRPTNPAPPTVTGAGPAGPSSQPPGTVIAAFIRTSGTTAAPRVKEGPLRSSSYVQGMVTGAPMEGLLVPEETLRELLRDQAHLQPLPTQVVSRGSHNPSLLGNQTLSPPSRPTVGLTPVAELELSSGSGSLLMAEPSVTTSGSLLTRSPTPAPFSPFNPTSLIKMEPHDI
Sequence of HSF1 (Q00613 whole entry): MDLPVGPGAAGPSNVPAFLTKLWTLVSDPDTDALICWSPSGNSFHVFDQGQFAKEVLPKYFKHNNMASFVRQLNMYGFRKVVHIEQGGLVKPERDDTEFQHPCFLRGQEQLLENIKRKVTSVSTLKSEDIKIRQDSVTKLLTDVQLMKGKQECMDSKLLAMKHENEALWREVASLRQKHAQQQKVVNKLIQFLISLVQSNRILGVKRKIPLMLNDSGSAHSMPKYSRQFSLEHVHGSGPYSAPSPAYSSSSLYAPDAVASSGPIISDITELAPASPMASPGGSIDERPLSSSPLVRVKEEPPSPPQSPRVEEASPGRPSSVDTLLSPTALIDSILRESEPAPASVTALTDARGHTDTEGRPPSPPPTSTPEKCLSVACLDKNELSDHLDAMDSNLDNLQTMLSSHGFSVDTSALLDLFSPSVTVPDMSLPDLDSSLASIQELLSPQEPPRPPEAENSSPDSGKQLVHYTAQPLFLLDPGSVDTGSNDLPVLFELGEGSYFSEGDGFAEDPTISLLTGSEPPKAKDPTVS
Sequence of ETV5 (P41161 whole entry): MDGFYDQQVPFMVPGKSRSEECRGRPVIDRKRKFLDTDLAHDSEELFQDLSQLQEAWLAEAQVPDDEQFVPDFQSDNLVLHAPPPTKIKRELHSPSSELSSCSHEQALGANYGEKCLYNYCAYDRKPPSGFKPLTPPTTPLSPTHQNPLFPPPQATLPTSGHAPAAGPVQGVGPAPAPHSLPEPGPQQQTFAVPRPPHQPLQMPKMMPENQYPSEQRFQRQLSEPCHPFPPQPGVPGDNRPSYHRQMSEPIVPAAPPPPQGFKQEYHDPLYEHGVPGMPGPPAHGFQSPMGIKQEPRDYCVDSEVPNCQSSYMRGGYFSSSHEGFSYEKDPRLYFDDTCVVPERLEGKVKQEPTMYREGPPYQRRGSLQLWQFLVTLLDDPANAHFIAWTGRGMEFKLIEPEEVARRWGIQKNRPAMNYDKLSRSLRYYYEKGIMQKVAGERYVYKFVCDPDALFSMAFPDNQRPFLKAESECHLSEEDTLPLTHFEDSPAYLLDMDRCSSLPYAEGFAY
Sequence of ETV6 (P41212 whole entry): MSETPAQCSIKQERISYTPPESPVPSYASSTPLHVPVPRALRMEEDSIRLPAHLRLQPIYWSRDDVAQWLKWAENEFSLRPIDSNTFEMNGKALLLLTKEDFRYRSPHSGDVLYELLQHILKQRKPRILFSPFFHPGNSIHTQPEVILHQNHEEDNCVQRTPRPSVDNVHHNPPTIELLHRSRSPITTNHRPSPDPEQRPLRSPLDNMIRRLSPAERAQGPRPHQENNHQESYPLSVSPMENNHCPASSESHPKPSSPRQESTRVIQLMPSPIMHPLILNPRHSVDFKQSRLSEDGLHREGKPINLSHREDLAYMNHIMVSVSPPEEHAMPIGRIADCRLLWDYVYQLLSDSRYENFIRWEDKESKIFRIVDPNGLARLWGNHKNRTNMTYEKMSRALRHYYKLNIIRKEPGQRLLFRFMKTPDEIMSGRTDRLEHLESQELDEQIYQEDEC
Sequence of ETV1 (P50549 whole entry): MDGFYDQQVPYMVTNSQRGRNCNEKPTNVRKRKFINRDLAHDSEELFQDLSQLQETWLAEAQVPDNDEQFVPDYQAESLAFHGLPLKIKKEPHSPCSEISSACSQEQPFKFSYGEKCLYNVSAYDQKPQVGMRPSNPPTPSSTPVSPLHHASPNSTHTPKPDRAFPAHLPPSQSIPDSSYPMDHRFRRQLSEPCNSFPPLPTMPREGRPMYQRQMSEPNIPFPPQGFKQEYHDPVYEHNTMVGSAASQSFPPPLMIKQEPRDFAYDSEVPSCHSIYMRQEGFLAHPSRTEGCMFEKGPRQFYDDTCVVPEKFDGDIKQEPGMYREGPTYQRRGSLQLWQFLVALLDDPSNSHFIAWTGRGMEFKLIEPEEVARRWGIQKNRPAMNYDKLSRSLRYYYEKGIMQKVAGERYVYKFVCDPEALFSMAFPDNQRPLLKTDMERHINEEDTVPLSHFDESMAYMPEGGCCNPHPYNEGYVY
Sequence of CRX (O43186 whole entry): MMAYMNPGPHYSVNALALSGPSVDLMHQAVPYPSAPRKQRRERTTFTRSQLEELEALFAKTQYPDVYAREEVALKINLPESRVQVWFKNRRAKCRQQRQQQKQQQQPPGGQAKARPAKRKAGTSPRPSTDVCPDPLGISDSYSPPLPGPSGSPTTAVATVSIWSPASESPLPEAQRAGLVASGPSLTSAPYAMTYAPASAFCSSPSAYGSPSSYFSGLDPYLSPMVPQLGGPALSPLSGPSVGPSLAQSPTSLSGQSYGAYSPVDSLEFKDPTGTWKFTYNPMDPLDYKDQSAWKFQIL

For the sequence TTAAAC, the binding signal in assay [1] was 1.21 fold enrichment (6-mer frequency, TF over GST control); in [2], 1.29 fold enrichment (6-mer frequency, TF over GST control); in assay [3], 1.7 fold enrichment (6-mer frequency, TF over GST control); in assay [4], 1.05 fold enrichment (6-mer frequency, TF over GST control); in assay [5], 1.21 fold enrichment (6-mer frequency, TF over GST control); in [6] it was 1.26 fold enrichment (6-mer frequency, TF over GST control). Further, the binding signal in [7] was 1.26 fold enrichment (6-mer frequency, TF over GST control); in [8], 1.19 fold enrichment (6-mer frequency, TF over GST control); in assay [9], 2.58 fold enrichment (6-mer frequency, TF over GST control); in assay [10], 1.24 fold enrichment (6-mer frequency, TF over GST control); in assay [11], 1.39 fold enrichment (6-mer frequency, TF over GST control); in assay [12] it was 1.36 fold enrichment (6-mer frequency, TF over GST control). Further, the binding signal in [13] is 1.2 fold enrichment (6-mer frequency, TF over GST control); in assay [14], 1.18 fold enrichment (6-mer frequency, TF over GST control); in assay [15] it was 1.14 fold enrichment (6-mer frequency, TF over GST control); in assay [16], 1.18 fold enrichment (6-mer frequency, TF over GST control); in assay [17], 1.23 fold enrichment (6-mer frequency, TF over GST control); in assay [18], 1.3 fold enrichment (6-mer frequency, TF over GST control).
